Screening results as filed in PubChem.
FBA Mtb inh = Mtb FBA enzyme inhibitors, primary screen, biochemical, fluorescence, strain H37Rv; Fructose-bisphosphate aldolase (Mycobacterium tuberculosis (strain ATCC 25618 / H37Rv)), …; purified M. tuberculosis FBA, fluorescence read-out; inhibition, % at 1 µM; 2.3% of 360,000 active; AID 588726, 2011; in the data active = inhibition above about 27%;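 also: 0% = vehicle and 100% = reference inhibitor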
GDH-TPI inh = GDH-TPI coupling enzyme inhibitors, primary screen, artefact control for M. tuberculosis FBA inhibitor project, biochemical, absorbance, full deck; inhibition, % at 4.8 µM; GDH-TPI coupled enzyme counterscreen, NADH absorbance; AID 588335, 2011; 1.2% of 360,000 active; in the data active = inhibition above about 30%;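 also: 0% = DMSO wells and 100% = wells lacking the enzyme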
Mtb betalactam = beta-lactam sensitization of Mtb H37Rv, H37Rv | AID 434955, 2010 | 0.27% of 330,000 active | M. tuberculosis H37Rv growth with meropenem, percent inhibition | inhibition, % at 25 µM; call rule not given here;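 also: growth measured after seven days incubation then overnight dye step; 0% = bacteria only wells and 100% = bacteria with antibiotic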
RecA intein inh = Mtb RecA intein splicing inhibitors, primary screen, biochemical, fluorescence, HTS; Protein RecA (Mycobacterium tuberculosis (strain ATCC 25618 / H37Rv)), P9WHJ3; inhibition, % (test concentration not listed); cell-free RecA intein splicing; 0.75% of 290,000 active; AID 2221, 2009; in the data active = inhibition above about 30%;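 also: 0% = vehicle wells and 100% = reference inhibitor control wells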
Rv3671c inh = Rv3671c serine protease inhibitors, primary screen, biochemical, fluorescence polarization, M. tuberculosis H37Rv; 0.048% of 320,000 active; P9WHR9; inhibition, % at 5.96 µM; in the data active = inhibition above about 38%;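 also: extracellular domain of Rv3671c used as enzyme; 0% = enzyme with DMSO and 100% = no enzyme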
Target sequence (P9WHR9 whole entry, looked up, the tested form may be a part): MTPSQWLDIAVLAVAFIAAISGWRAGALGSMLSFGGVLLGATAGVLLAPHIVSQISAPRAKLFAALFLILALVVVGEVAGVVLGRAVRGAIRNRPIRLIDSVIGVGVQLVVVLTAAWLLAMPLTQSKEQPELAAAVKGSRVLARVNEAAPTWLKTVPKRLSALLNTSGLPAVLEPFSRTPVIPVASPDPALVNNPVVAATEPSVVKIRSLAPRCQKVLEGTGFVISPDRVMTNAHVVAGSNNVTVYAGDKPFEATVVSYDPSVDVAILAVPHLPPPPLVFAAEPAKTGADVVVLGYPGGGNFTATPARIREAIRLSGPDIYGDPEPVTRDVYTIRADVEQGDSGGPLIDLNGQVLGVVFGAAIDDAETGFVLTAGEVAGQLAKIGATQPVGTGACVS
Mtb UGM inh = M. tuberculosis UGM enzyme inhibitors, primary screen, biochemical, fluorescence polarization, single point; inhibition, % at 10 µM; UDP-galactopyranose mutase (Mycobacterium tuberculosis (strain ATCC 25618 / H37Rv)), …; purified UGM, fluorescence polarization probe displacement; 0.06% of 320,000 active; AID 504406, 2011; in the data active = inhibition above about 10%, passing the limit was not always enough
* = called active by the depositor; i = inactive; . = no result shown; + = active, no number. This is a sample that favours compounds with a hit; in the whole collection about 4% have one here.

SMILES	FBA Mtb inh	GDH-TPI inh	Mtb betalactam	RecA intein inh	Rv3671c inh	Mtb UGM inh
N#CCc1c(C#N)c(N)nc(Nc2ccccc2)c1C#N	-2	31*	-9	-16	3	4
Cc1c(CCC(=O)NCCCN2CCCC2=O)c(=O)oc2c(C)c(O)ccc12	+	15	-5	-45	-1	1
O=C1NC2(C=Cc3c(ccc4ccccc34)O2)Oc2ccccc21 (stereo not drawn)	152*	8	-1	-4	3	-5
CC1(C(=O)Nc2cccc3ccccc23)CCN1C(=O)Cc1ccc(Cl)cc1Cl (stereo not drawn)	0	10	.	.	.	.
Cc1c(/C=N/Nc2ccc(C(=O)O)cc2)c2ccccc2n1C	4	41*	2	-6	4	-3
COc1ccc(/C=C2\Sc3ccc(C(=O)NCc4cccnc4)cc3N(C)C2=O)cc1OC	0	35*	97	-1	-6	3
CC(C)CC(=O)OC1C(N2CCOCC2)c2c(ccc(/C=C/C(=O)N3CCOCC3)c2O)OC1(C)C (stereo not drawn)	6	31*	-2	0	-5	0
O=C(Cn1c2ccccc2c(=O)c2ccccc21)Nc1ccccc1F	150*	0	6	-105	-20	0
Cc1ccc(SCC(=O)OCc2csc(CC(=O)Nc3ccccc3C)n2)cc1C	-1	5	18	.	-11	-3
COc1cc(CC(=O)OCC(=O)N(C)C2CCCCC2)cc(OC)c1OC	-1	-1	-3	.	8	-1
Nc1ccc(/C=C/c2ccc3ncccc3c2)cc1	-1	10	7	-5	3	-2
COCCCn1c(=NC(C)=O)c(C#N)cc2c(=O)n3cccc(C)c3nc21	+	-1	-7	i	3	-1
CCN1C(=O)/C(=C\N(C)C)NC1=S	-4	34*	0	0	-5	-1
OCCC1CN(C2CCC2)CCN1Cc1ccc(F)c(F)c1 (stereo not drawn)	0	8	-3	-1	-1	0
COc1ccc(CN(C)C(=O)c2ccncc2)c(OC)c1	-1	0	17	1	-2	0
CC(/C=C/C=C/c1ccccc1)=N/NC(=O)C(O)c1ccccc1 (stereo not drawn)	-3	50*	28	0	-1	1
O=C(N/N=C/c1c(F)cccc1Cl)C1CC1	2	3	5	-4	0	2
Cc1ccc(C)c(N2C(=O)CC(Cc3ccccc3)C2=O)c1 (stereo not drawn)	-2	3	-1	-1	1	-1
Cc1ccc(-c2nc3cc(N)ccc3o2)cc1Br	1	9	12	0	4	1
O=C(NNC(=S)Nc1ccc(C(=O)O)c(O)c1)c1ccncc1	-2	24	.	.	.	.
C/C(=N\Nc1ccc(C(=O)O)cc1)c1ccc(S(=O)(=O)NCc2ccco2)cc1	1	54*	15	0	0	-2
COc1ccc(C=CC(C)=NNC(=O)c2ccncc2)cc1	0	54*	.	.	.	.
N#C/C(=C\c1ccc(O)cc1)C(=O)N1CCCC1	0	16	-6	0	1	0
NC(=O)COc1ccc(NS(=O)(=O)Cc2ccccc2)cc1	1	3	-16	-1	1	0
Cc1ccc(-n2nnnc2CCl)cc1	1	0	.	46*	.	.
SMILES	FBA Mtb inh	GDH-TPI inh	Mtb betalactam	RecA intein inh	Rv3671c inh	Mtb UGM inh
Cc1ccc(CNc2ccc(O)cc2)cc1	-1	6	.	85*	.	.
Oc1oc(-c2ccccc2)nc1C=NCc1ccccc1	-4	49*	-1	3	-2	7
Nc1nc2ccccc2n1/N=C/c1ccc2c(c1)OCO2	1	49*	68	2	2	2
CCCCn1c(N)c(N(CCOC)C(=O)COC(=O)c2ccccc2NCCO)c(=O)[nH]c1=O	124*	12	.	.	.	.
Cc1cc(=O)oc2cc(NC(=O)COc3ccccc3[N+](=O)[O-])ccc12	18	7	-1	.	-5	1
Cc1cc(C)cc(S(=O)(=O)c2cnc3ccccc3n2)c1	-1	-5	0	32*	4	-1
NC(=O)c1nn(-c2ccccc2)nc1N	+	5	0	-1	2	1
Cc1ccc(C(=O)NCC(=O)OCC(=O)N(CC(C)C)c2c(N)n(Cc3ccccc3)c(=O)[nH]c2=O)cc1	4	-1	-1	1	6	.
COc1ccc(-c2cc3nc[nH]c(=O)c3s2)cc1	+	31*	69	1	-4	-1
O=C(c1cc(-c2ccc(Br)cc2)nc2ccccc12)N1CCN(c2ccccc2O)CC1	-1	-5	-4	4	-3	1
COc1ccc(-c2nc(C#N)c(NCCN(C)C)o2)cc1	123*	11	1	-1	3	2
CCCN(CC(=O)Nc1ccccc1OC)C(=O)c1ccc2c(c1)NC(=O)C(C)S2 (stereo not drawn)	-2	1	-4	.	-2	3
Cc1ccc([C@@H]2C[C@H]3[C@@H](CN2S(=O)(=O)c2ccc(C)cc2)C(=O)C[C@@H](c2ccc(C)cc2)N3S(=O)(=O)c2ccc(Cl)cc2)cc1	1	-5	.	.	.	.
N#C/C(=C\c1ccc(OCc2ccc(C(=O)O)cc2)cc1)C(=O)NCc1ccccc1	0	36*	-1	.	-5	-2
COC(=O)[C@]1(C)N[C@H](CN(C)S(=O)(=O)c2ccc(C)cc2)[C@@H]2C(=O)N(Cc3ccccc3)C(=O)[C@@H]21	0	0	-5	.	-3	0
Cc1cccc2sc(NC(=O)c3ccc(NS(=O)(=O)c4cccs4)cc3)nc12	8	32*	4	1	-156	0
O=C(Nc1nncs1)c1cc(S(=O)(=O)N2CCOCC2)ccc1Cl	0	7	-5	0	-11	2
Cc1cc(N/N=C/c2ccccc2)nc(N2CCOCC2)n1	-1	26	-2	-1	5	0
O=C(CN1C(=O)C2CC=CCC2C1=O)Nc1ccc(OC(F)(F)F)cc1 (stereo not drawn)	0	3	-5	.	-2	.
O=[N+]([O-])c1ccc(Nc2nc(N/N=C\c3ccc4c(c3)OCO4)nc(N3CCCCC3)n2)cc1	-1	35*	97	1	-22	1
O=C(c1ccc(NS(=O)(=O)c2ccccc2)cc1)N1CCN(c2ccccc2)CC1	1	.	.	.	-4	2
N/C(=N\N=C\c1cccs1)SC1CC(=O)N(c2ccc(Br)cc2)C1=O (stereo not drawn)	-1	32*	9	-2	-50	-4
COc1cc2[nH]c(=S)nc(NC3CCCCCC3)c2cc1OC	1	5	15	11	-1	1
O=C(Nc1ccccc1)c1ccccc1NC(=O)c1ccccc1[N+](=O)[O-]	3	3	-5	.	0	1
N=c1c(C(=O)NCC2CCCO2)cc2c(=O)n3ccccc3nc2n1Cc1ccccc1Cl (stereo not drawn)	166*	6	-6	-463	-2	-3
